Assay [1] deals with Aerobactin synthetase IucA (Klebsiella pneumoniae hvKP1). As to the kind of experiment: IucA enzyme inhibition, primary screen, biochemical, Spectrum library (AID 1346200).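 Further: 100% = wells without compound and 0% = wells lacking enzyme.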 Particulars: malachite green pyrophosphate, A620, at 8 µM, hits give low values.
Assay [2] deals with Aerobactin synthetase IucA (Klebsiella pneumoniae, hypervirulent). As to the kind of experiment: biochemical IucA inhibition screen of LOPAC library by absorbance (AID 1346212).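 Further: 100% = no compound wells and 0% = no enzyme wells.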 The conditions noted are these: IucA enzyme assay, absorbance (OD) readout; hits give low values;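 tested at 8 µM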.

Several values for one entry are separate records, joined by “and”; a condition that tells them apart may be missing. Equal values may be shown once. Unmarked numbers belong to inactive results. How the calls were made is not given here.

As usually defined, the remaining activity is the signal under treatment as a percentage of the control signal. Turning to `CCCCC[C@H](CC(=O)NO)C(=O)N[C@H](C(=O)N1CCC[C@H]1CO)C(C)C`, the activity remaining in assay [1] was 109%. Moreover, the remaining activity in assay [2] was 111%.

For the compound `CCCNC(C)C(=O)Nc1ccccc1C` (stereo not given), the activity remaining in assay [1] is 82%. For the same compound, in assay [2], the remaining activity was 96.4%.

As to `Cc1c(OCC(F)(F)F)ccnc1CS(=O)c1nc2ccccc2[nH]1` (stereo not given), the activity remaining in assay [1] is 121%. In assay [2], the remaining activity is 111%.

With `NS(=O)(=O)c1cc2c(cc1Cl)NC(C1CC3C=CC1C3)NS2(=O)=O` (stereo not given), the activity remaining in assay [1] is 122%. Moreover, in assay [2], the remaining activity was 95.7%.

For the compound `O=C(O)c1cc2cc(Cc3cccnc3)ccc2o1`, the activity remaining in assay [1] was 121%. For the same compound, in assay [2], the remaining activity was 104%.

Regarding `CC[N+](CC)(CC)CCOc1cccc(OCC[N+](CC)(CC)CC)c1OCC[N+](CC)(CC)CC`, the activity remaining in assay [1] was 96.2%. Besides, the remaining activity in assay [2] is 111%.

For `O=C1N=C(O)CN1/N=C/c1ccc(-c2ccc([N+](=O)[O-])cc2)o1`, the activity remaining in assay [1] is 118%. In addition, in assay [2], the remaining activity is 100%.

Consider `CCCN(CCC)CCc1cccc2c1CC(=O)N2`, for which, in assay [1], the activity remaining was 98.7%. Besides, the remaining activity in assay [2] was 80.8%.

As to `CNCCC(Oc1ccc(C(F)(F)F)cc1)c1ccccc1` (stereo not given), the activity remaining in assay [1] was 96.1%. Besides, the remaining activity in assay [2] was 96.6%.

Regarding `O=C(c1ccccc1)c1ccc2n1CCC2C(=O)O` (stereo not given), in assay [1], the activity remaining was 128%. Further, the remaining activity in assay [2] was 120%.

In the case of `O=C1c2c(O)ccc(O)c2C(=O)c2c(NCCNCCO)ccc(NCCNCCO)c21`, the activity remaining in assay [1] is 107%. Moreover, in assay [2], the remaining activity was 110%.

Consider `C1CCc2nnnn2CC1`, for which, in assay [1], the activity remaining was 112%. For the same compound, the remaining activity in assay [2] was 107%.

`CC(C)(Oc1ccc(C2CC2(Cl)Cl)cc1)C(=O)O` (stereo not given): the activity remaining in assay [1] was 116%. The remaining activity in assay [2] is 114%.

As to `Oc1cc(O)c2c(c1)O[C@H](c1ccc(O)c(O)c1)[C@@H](O)C2`, the activity remaining in assay [1] was 93%. Further, in assay [2], the remaining activity was 106%.

In the case of `CC(=O)OCC1=C(C(=O)O)N2C(=O)[C@@H](NC(=O)CSc3ccncc3)[C@H]2SC1`, the activity remaining in assay [1] was 109%. For the same compound, the remaining activity in assay [2] is 113%.

Regarding `Clc1ccccc1C(c1ccccc1)(c1ccccc1)n1ccnc1`, in assay [1], the activity remaining was 113%. In assay [2], the remaining activity is 117%.

Take `O=C(O)CCCCCCCC(=O)O`: the activity remaining in assay [1] is 120%. Besides, in assay [2], the remaining activity is 93.4%.

Regarding `CN1C[C@H](C(=O)N[C@]2(C)O[C@@]3(O)[C@@H]4CCCN4C(=O)[C@H](Cc4ccccc4)N3C2=O)C[C@@H]2c3cccc4[nH]cc(c34)C[C@H]21`, the activity remaining in assay [1] was 118%. For the same compound, in assay [2], the remaining activity is 105%.

As to `CCN(CC)CCNC(=O)c1cc(Cl)c(N)cc1OC`, the activity remaining in assay [1] was 88.1%. Moreover, the remaining activity in assay [2] was 101%.

`CC1=C(/C=C/C(C)=C/C=C/C(C)=C\C(=O)O)C(C)(C)CCC1`: the activity remaining in assay [1] was 116%. Further, in assay [2], the remaining activity was 85.8%.

For the compound `O=c1[nH]cnc2[nH]ncc12`, the activity remaining in assay [1] was 99.3%. Besides, the remaining activity in assay [2] is 110%.

Turning to `CC(C)(C)NCC(O)c1ccc(O)c(CO)c1` (stereo not given), the activity remaining in assay [1] is 110%. Moreover, the remaining activity in assay [2] was 121% and 104%.

Consider `N[C@@H](Cc1ccc(O)c(O)c1)C(=O)O`, for which the activity remaining in assay [1] was 115%. Further, the remaining activity in assay [2] is 97%.

As to `NC(=O)CC[C@H](N)C(=O)O`, the activity remaining in assay [1] was 109%. Besides, the remaining activity in assay [2] was 110%.

For the compound `CCCNCC(O)COc1ccccc1C(=O)CCc1ccccc1` (stereo not given), in assay [1], the activity remaining is 104%. Moreover, the remaining activity in assay [2] was 112%.

Turning to `CCOC(=O)N1CCC(=C2c3ccc(Cl)cc3CCc3cccnc32)CC1`, the activity remaining in assay [1] is 116%. In addition, in assay [2], the remaining activity is 112%.

As to `CN[C@H](CC(=O)O)C(=O)O`, the activity remaining in assay [1] is 118%. The remaining activity in assay [2] is 118%.

In the case of `CCCN1C[C@H](CSC)C[C@@H]2c3cccc4[nH]cc(c34)C[C@H]21`, the activity remaining in assay [1] was 120%. Besides, the remaining activity in assay [2] was 95.5%.

Take `Cn1c(=O)c2[nH]cnc2n(C)c1=O`: the activity remaining in assay [1] was 120%. The remaining activity in assay [2] is 111% and 102%.

Turning to `NC/C=C/C(=O)O`, the activity remaining in assay [1] is 107%. Moreover, the remaining activity in assay [2] is 101%.

`CN(C)c1nc(N(C)C)nc(N(C)C)n1`: in assay [1], the activity remaining was 118%. The remaining activity in assay [2] was 120%.

Take `CCN(CC)CCNC(=O)c1ccc(NC(C)=O)cc1`: in assay [1], the activity remaining is 92.5%. Also, the remaining activity in assay [2] is 109%.

In the case of `CNC(=O)Oc1ccc2c(c1)[C@]1(C)CCN(C)[C@@H]1N2C`, in assay [1], the activity remaining is 116%. In assay [2], the remaining activity was 110%.

With `NNCCc1ccccc1`, in assay [1], the activity remaining was 112%. In assay [2], the remaining activity is 93.4%.

With `Oc1ccc(O)cc1`, the activity remaining in assay [1] is 121%. For the same compound, in assay [2], the remaining activity is 105%.

As for `O=[N+]([O-])c1cccc2cn[nH]c12`, in assay [1], the activity remaining was 102%. Further, the remaining activity in assay [2] is 114%.

Turning to `NCCCNCCSP(=O)(O)O`, the activity remaining in assay [1] is 113%. In addition, the remaining activity in assay [2] was 108%.

Take `Fc1ccc(C(c2ccc(F)cc2)N2CCN(C/C=C/c3ccccc3)CC2)cc1`: the activity remaining in assay [1] is 117%. In addition, in assay [2], the remaining activity was 103%.

Consider `CCOC(=O)C1=C[C@]2(CC)CCCN3CCc4c(n1c1ccccc41)[C@@H]32`, for which, in assay [1], the activity remaining is 108%. Besides, the remaining activity in assay [2] was 100%.

For the compound `CC(C)C(=O)Nc1ccc([N+](=O)[O-])c(C(F)(F)F)c1`, the activity remaining in assay [1] is 115%. In addition, the remaining activity in assay [2] was 97.1%.

As for `Clc1cccc(Cl)c1NC1=NCCN1`, in assay [1], the activity remaining was 119%. Further, the remaining activity in assay [2] is 122%.

Turning to `CCN(CC)C(=S)SSC(=S)N(CC)CC`, the activity remaining in assay [1] was 90.4%. Besides, the remaining activity in assay [2] is 89.3%.

`O=C(CCCN1CC=C(n2c(=O)[nH]c3ccccc32)CC1)c1ccc(F)cc1`: in assay [1], the activity remaining was 111%. The remaining activity in assay [2] was 98.7%.

For the compound `CN(C)CCCC1(c2ccc(F)cc2)OCc2cc(C#N)ccc21` (stereo not given), the activity remaining in assay [1] was 102%. In assay [2], the remaining activity is 124%.

As for `O=C1NC(=O)C(c2ccccc2)(c2ccccc2)N1`, the activity remaining in assay [1] was 122%. Also, the remaining activity in assay [2] was 124% and 101%.

Regarding `CN(C)CCC=C1c2ccccc2CCc2ccccc21`, the activity remaining in assay [1] was 110%. Further, in assay [2], the remaining activity was 106%.

Turning to `NCCS`, the activity remaining in assay [1] is 117%. Further, the remaining activity in assay [2] was 110%.

For `O=c1c(O)c(-c2ccc(O)cc2O)oc2cc(O)cc(O)c12`, in assay [1], the activity remaining is 96.8%. For the same compound, the remaining activity in assay [2] was 122%.

As for `COc1ccc2cc([C@H](C)C(=O)O)ccc2c1`, the activity remaining in assay [1] is 101%. For the same compound, the remaining activity in assay [2] was 91.4%.

Regarding `O=C(c1ccc(OCCN2CCCCC2)cc1)c1c(-c2ccc(O)cc2)sc2cc(O)ccc12`, in assay [1], the activity remaining was 105%. Further, the remaining activity in assay [2] was 92%.

Values taken from PubChem BioAssay.
